This is an account of results in PubChem BioAssay (NCATS).

Test [1] addresses Arylsulfatase A (Homo sapiens) (UniProt P15289). Kind of test: qHTS screen for enhancers of Arylsulfatase A (ASA1): LOPAC Validation Assay (AID 720538). Further: potency means the concentration at half of the fitted maximal effect. The gist of the method:
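SV40-transformed fibroblasts from an MLD patient (ASA-I179S) were treated with compound for 48 h at 37 C. They were then lysed with 0.5 mM pNCS substrate (final) for 14 h at room temperature and stopped with NaOH; signal read by fluorescence (Ex 525/Em 598 nm), with increase denoting enhanced activity.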
Background: Quantitative high-throughput screening tests each substance at several concentrations.

A short description of test [2]: qHTS for compounds that reverse cellular toxicity of Amyloid beta (A-beta) peptide in yeast: LOPAC Validation Assay (AID 720559). Summed up:
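Yeast expressing toxic A-beta grown with pinned compounds at 30 C for 48 hr. Growth measured as absorbance at 600 nm; data normalized to DMSO and to an equimolar FeCl3/clioquinol mixture as positive control.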

Test [3] is described as follows: qHTS for Activators of Parkin Expression: LOPAC Validation Assay (NLuc Reporter) (AID 720572). The gist of the method:
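Neuronal cells with a Parkin promoter-driven FLuc/NLuc coincidence reporter were treated 24 h at 37 C in 7-point dose response (LOPAC). NLuc luminescence read after FLuc; signals normalized to DMSO and positive control (100%).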

Test [4] is described as follows: qHTS for Activators of Parkin Expression: LOPAC Validation Assay (FLuc Reporter) (AID 720573). The gist of the method: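 Neuronal cell line stably expressing FLuc/NLuc coincidence reporter under the Parkin promoter, 1,500 cells/well, dosed 24 h after seeding in 7-point series for 24 h at 37 C. FLuc luminescence read; normalized to DMSO and positive control (100%).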

Test [5] has as its target Hexokinase-4 (Homo sapiens) + Glucokinase regulatory protein (Homo sapiens) (UniProt P35557+Q14397). As to the kind of experiment: qHTS assay for inhibitors of recombinant human GCK-GKRP interaction: Diaphorase-coupled assay (AID 743205). Summed up:
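Compounds pre-incubated 20 min with substrate, then 10 nM GST-GCK with 10 nM FLAG-GKRP added. GCK activity coupled via G6PDH and diaphorase to resorufin (5 mM glucose, 0.4 mM ATP, 0.15 mM NADP+, pH 7.6), read kinetically over 30 minutes at Ex 525/Em 590 nm.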

SMILES strings stand for the structures. Records with an inconclusive call do not appear. The source made the active and inactive calls. The call rests on the fitted dose curve; in most records, active means well fitted curve in the direction sought with a large enough effect; inconclusive means small, poorly fitted or top-dose-only effect, or another doubt; inactive means no such curve, though single readings can be large; an effect the other way counts as inactive or inconclusive.

Arylsulfatase A (Homo sapiens), sequence (P15289 whole entry, looked up): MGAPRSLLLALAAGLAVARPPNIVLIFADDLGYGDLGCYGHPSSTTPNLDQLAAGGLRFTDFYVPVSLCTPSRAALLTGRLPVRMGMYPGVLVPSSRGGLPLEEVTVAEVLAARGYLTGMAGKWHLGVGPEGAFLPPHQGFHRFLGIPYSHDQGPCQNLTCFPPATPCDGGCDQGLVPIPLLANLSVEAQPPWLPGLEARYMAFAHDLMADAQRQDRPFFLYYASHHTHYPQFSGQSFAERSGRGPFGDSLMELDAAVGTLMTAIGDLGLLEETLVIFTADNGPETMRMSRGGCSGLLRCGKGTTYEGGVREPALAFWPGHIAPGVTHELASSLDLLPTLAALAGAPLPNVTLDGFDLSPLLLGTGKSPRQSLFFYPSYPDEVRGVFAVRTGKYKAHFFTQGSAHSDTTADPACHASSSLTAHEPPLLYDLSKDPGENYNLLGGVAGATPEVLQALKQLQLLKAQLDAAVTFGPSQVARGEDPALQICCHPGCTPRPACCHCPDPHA
Hexokinase-4 (Homo sapiens) + Glucokinase regulatory protein (Homo sapiens), sequence (P35557 whole entry, looked up): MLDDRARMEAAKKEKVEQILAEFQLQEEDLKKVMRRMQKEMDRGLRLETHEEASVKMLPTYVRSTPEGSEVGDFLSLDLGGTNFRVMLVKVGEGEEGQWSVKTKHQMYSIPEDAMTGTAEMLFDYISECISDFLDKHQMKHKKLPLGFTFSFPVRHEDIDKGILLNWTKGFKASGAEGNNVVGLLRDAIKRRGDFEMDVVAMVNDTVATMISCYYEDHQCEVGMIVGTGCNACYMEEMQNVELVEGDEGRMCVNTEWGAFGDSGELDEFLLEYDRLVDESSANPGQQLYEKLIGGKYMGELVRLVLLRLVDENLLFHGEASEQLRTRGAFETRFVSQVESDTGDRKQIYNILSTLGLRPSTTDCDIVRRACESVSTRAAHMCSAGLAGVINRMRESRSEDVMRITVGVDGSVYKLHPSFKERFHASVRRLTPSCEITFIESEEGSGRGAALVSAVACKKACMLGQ
Hexokinase-4 (Homo sapiens) + Glucokinase regulatory protein (Homo sapiens), sequence (Q14397 whole entry, looked up): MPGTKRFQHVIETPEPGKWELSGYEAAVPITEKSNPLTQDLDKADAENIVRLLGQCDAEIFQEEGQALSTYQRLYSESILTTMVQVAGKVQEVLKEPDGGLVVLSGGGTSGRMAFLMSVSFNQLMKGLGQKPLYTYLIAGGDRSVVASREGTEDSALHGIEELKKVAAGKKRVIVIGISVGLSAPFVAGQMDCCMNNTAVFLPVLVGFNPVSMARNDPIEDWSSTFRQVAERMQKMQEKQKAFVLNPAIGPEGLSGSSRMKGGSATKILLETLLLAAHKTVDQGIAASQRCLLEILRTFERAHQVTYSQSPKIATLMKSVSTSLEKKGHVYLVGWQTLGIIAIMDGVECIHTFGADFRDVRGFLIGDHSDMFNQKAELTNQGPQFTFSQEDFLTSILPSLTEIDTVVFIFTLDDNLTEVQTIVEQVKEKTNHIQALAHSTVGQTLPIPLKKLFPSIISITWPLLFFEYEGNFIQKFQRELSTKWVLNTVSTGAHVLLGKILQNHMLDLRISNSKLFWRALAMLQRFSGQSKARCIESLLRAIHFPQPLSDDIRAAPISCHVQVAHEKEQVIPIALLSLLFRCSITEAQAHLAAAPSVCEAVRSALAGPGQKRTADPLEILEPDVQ

As to `O=C(O)Cc1ccc(O)c(O)c1`, the Potency result in test [1], in test [3], in test [4] and in test [5] was “inactive” in each case. In test [2], the result was inactive.
In the case of `CC1CCN=C(N)S1` (stereo not given), the Potency entry in test [1], in test [3], in test [4] and in test [5] was “inactive” throughout. For the same compound, the call in test [2] was inactive.
For `Cc1nc(N=Nc2ccc(S(=O)(=O)O)cc2S(=O)(=O)O)c(COP(=O)(O)O)c(C=O)c1O`, the Potency result in test [1], in test [3], in test [4] and in test [5] was “inactive” in each case. Moreover, the compound was called inactive in test [2].
In the case of `CC(/C=C/c1cccc(Oc2ccc(F)cc2)c1)N(O)C(N)=O` (stereo not given), the Potency result in test [1], in test [3], in test [4] and in test [5] was “inactive” in each case. Also, the call in test [2] was inactive.
`NCCCNCCCCNCCCN`: the Potency entry in test [1], in test [3], in test [4] and in test [5] was “inactive” throughout. Further, the outcome in test [2] was inactive.
Turning to `c1ccc(C(NCCNC(c2ccccc2)c2ccccc2)c2ccccc2)cc1`, the Potency result in test [1], in test [3], in test [4] and in test [5] was “inactive” throughout. The call in test [2] was inactive.
Take `O=C(O)c1cc2cc(F)ccc2[nH]1`: the Potency entry in test [1], in test [3], in test [4] and in test [5] was “inactive” each time. Further, the result in test [2] was inactive.
In the case of `N=C(N)c1ccc(N)cc1`, the Potency entry in test [1], in test [3], in test [4] and in test [5] was “inactive” each time. In addition, the call in test [2] was inactive.
In the case of `CN(C)C(=O)/N=N/C(=O)N(C)C`, the Potency result in test [1], in test [3], in test [4] and in test [5] was “inactive” throughout. The compound was classed as inactive in test [2].
In the case of `Cn1c(=O)c2[nH]c(-c3ccc(S(=O)(=O)O)cc3)nc2n(C)c1=O`, the Potency result in test [1], in test [3], in test [4] and in test [5] was “inactive” throughout. Also, the compound was called inactive in test [2].
Consider `O=C(OCCN1CCOCC1)C1(c2ccccc2)CCCCC1`, for which the Potency result in test [1], in test [3], in test [4] and in test [5] was “inactive” in each case. Moreover, the call in test [2] was inactive.
As to `CN[C@H](CC(=O)O)C(=O)O`, the Potency entry in test [1], in test [3], in test [4] and in test [5] was “inactive” each time. In addition, the outcome in test [2] was inactive.
Take `C=CCN1CCc2cc(O)c(O)cc2C(c2ccccc2)C1` (stereo not given): the Potency result in test [1], in test [3], in test [4] and in test [5] was “inactive” in each case. Besides, the compound was called inactive in test [2].
In the case of `COc1ccc(CCN(C)CCc2ccc(OC)c(OC)c2)cc1OC`, the Potency entry in test [1], in test [3], in test [4] and in test [5] was “inactive” throughout. Further, in test [2], the compound was called inactive.
For `CSc1nc(N)c2ncn([C@@H]3O[C@H](COP(=O)(O)OP(=O)(O)O)C(O)[C@H]3O)c2n1` (stereo not given in full), the Potency entry in test [1], in test [3], in test [4] and in test [5] was “inactive” each time. The outcome in test [2] was inactive.
Regarding `CCCCCC(O)CCCC(=O)O` (stereo not given), the Potency entry in test [1], in test [4] and in test [5] was “inactive” throughout. Moreover, the outcome in test [2] was inactive.
Turning to `NC(=O)c1cc[n+](CC2=C(C(=O)O)N3C(=O)[C@@H](NC(=O)[C@@H](c4ccccc4)S(=O)(=O)[O-])[C@H]3SC2)cc1`, the Potency result in test [1], in test [3], in test [4] and in test [5] was “inactive” each time. For the same compound, the result in test [2] was inactive.
`COc1ccccc1N1CCN(CCCCNC(=O)c2ccc3ccccc3c2)CC1`: the Potency result in test [1], in test [3], in test [4] and in test [5] was “inactive” in each case. In addition, the compound was classed as inactive in test [2].
For `CCCCCC[C@@H]([C@@H](C)O)n1cnc2c(N)ncnc21`, the Potency entry in test [1], in test [3], in test [4] and in test [5] was “inactive” throughout. Further, in test [2], the compound was classed as inactive.
For the compound `CN1C2CCC1CC(OC(c1ccccc1)c1ccccc1)C2` (stereo not given), the Potency result in test [1], in test [3], in test [4] and in test [5] was “inactive” each time. For the same compound, the compound was classed as inactive in test [2].
Take `OCC1NCC(O)C(O)C1O` (stereo not given): the Potency result in test [1], in test [3], in test [4] and in test [5] was “inactive” each time. For the same compound, the compound was called inactive in test [2].
With `O=c1cc(-c2ccccc2F)[nH]c2cc3c(cc12)OCO3`, the Potency entry in test [1], in test [3], in test [4] and in test [5] was “inactive” throughout. Moreover, the outcome in test [2] was inactive.
For the compound `Nc1ccc(-c2nc3ccc(-c4nc5ccc(N)cc5[nH]4)cc3[nH]2)cc1`, the Potency in test [1] is 6.75 µM (active). Also, the compound was classed as inactive in test [2]. Further, the Potency entry in test [3], in test [4] and in test [5] was “inactive” in each case.
In the case of `C=CC[C@H](N)C(=O)O`, the Potency entry in test [1], in test [4] and in test [5] was “inactive” each time. The call in test [2] was inactive.
As to `COc1ccc2c(c1)CCC1C2CC[C@@]2(C)C1CC[C@@H]2NCCCCCCN1C(=O)C=CC1=O` (stereo not given in full), the Potency entry in test [1], in test [3] and in test [5] was “inactive” throughout. The result in test [2] was inactive.
As for `O=C(O)c1ccccc1Nc1ccccc1`, the Potency entry in test [1], in test [3], in test [4] and in test [5] was “inactive” each time. Moreover, the compound was called inactive in test [2].
Turning to `CO/N=C(\C(=O)N[C@@H]1C(=O)N2C(C(=O)O)=C(CSc3nc(=O)c(O)nn3C)CSC12)c1csc(N)n1` (stereo not given in full), the Potency result in test [1], in test [3], in test [4] and in test [5] was “inactive” in each case. In test [2], the compound was classed as inactive.
Turning to `Nc1ccc(-c2ccc3ccccc3n2)cc1`, the Potency entry in test [1], in test [3] and in test [5] was “inactive” in each case. For the same compound, the call in test [2] was inactive.
Take `COc1ccc2c(c1)c(CC(=O)O)c(C)n2C(=O)c1ccccc1`: the Potency result in test [1], in test [4] and in test [5] was “inactive” in each case. The outcome in test [2] was inactive.
For the compound `c1ccc(C2CN3CCSC3=N2)cc1` (stereo not given), the Potency entry in test [1], in test [3], in test [4] and in test [5] was “inactive” each time. Besides, in test [2], the outcome was inactive.
For `CC(=O)N[C@@H](Cc1c[nH]c2ccccc12)C(=O)OCc1cc(C(F)(F)F)cc(C(F)(F)F)c1`, the Potency entry in test [1], in test [3], in test [4] and in test [5] was “inactive” throughout. Also, in test [2], the result was inactive.
For the compound `COc1cc(CNC(=O)CCCCCCC(C)C)ccc1O`, the Potency entry in test [1], in test [3], in test [4] and in test [5] was “inactive” in each case. In addition, the compound was classed as inactive in test [2].
Regarding `O=c1onc2cnc3ccccc3n12`, the Potency entry in test [1], in test [3], in test [4] and in test [5] was “inactive” throughout. For the same compound, the outcome in test [2] was inactive.
